Assay outcomes: PubChem, several laboratories
Shown are actives, neighbours in structure and some others; about 3.3% of the full set was active somewhere.
NCF1 inh – p47phox/p22phox peptide binding inhibitors, primary screen, biochemical, uHTS, NADPH oxidase regulatory subunit | fluorescence polarization, 2 h | Neutrophil cytosol factor 1 (Homo sapiens), P14598 | 220,000 tested, 0.53% active | inhibition, % at 24.7 µM
eIF4E-4G inh – eIF4E–eIF4G protein interaction inhibitors, primary screen, biochemical, uHTS, TR-FRET, eIF4GI fragment | TR-FRET eIF4E-eIF4GI(517-606) binding, 2 h | inhibition, % at 21.7 µM | 220,000 tested, 0.37% active | AID 782, 2007
Bim-Mcl-1 – inhibitors of Bim peptide binding to Mcl-1, primary screen, biochemical, bead-based flow cytometry, multiplex | Induced myeloid leukemia cell differentiation protein Mcl-1 (Homo sapiens), Q07820 | inhibition, % at 10 µM | AID 1009, 2008 | Bim peptide-Mcl-1 binding | 190,000 tested, 0.1% active; in the data active = inhibition above about 40%
Mcl1 Bid PPI – Mcl-1/Bid binding inhibitors, primary screen, biochemical, TR-FRET, 1536-well; Induced myeloid leukemia cell differentiation protein Mcl-1 (Homo sapiens), Q07820; TR-FRET Mcl-1/Bid-Dy647 peptide binding; inhibition, % at 21.7 µM; 220,000 tested, 0.97% active; AID 1021, 2008;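 active = compounds that cut the binding signal by more than half at the single screening dose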;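 also: His-tagged Mcl-1 with europium anti-His antibody binding Bid BH3 peptide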
14-3-3 Bad PPI – inhibitors of 14-3-3 zeta/Bad binding, primary screen, biochemical, TR-FRET, bovine 14-3-3 zeta | inhibition, % at 21.7 µM | 14-3-3 protein zeta/delta (Bos taurus), P63103 | 220,000 tested, 0.71% active | AID 781, 2007 | TR-FRET 14-3-3zeta/Dy647-pBad peptide displacement, 1 h;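 active = inhibition above about 70%, limit read from the data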
Mcl1 Noxa PPI – Mcl-1/Noxa binding inhibitors, primary screen, biochemical, TR-FRET, 1536-well. Induced myeloid leukemia cell differentiation protein Mcl-1 (Homo sapiens), Q07820. TR-FRET Mcl-1/Noxa peptide binding, 2 h. inhibition, % at 21.7 µM. 220,000 tested, 1.5% active. AID 1022, 2008;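 active = compounds that cut the protein-peptide binding signal by more than 50% relative to plate controls in a single-dose test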;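 also: His-tagged Mcl-1 with rhodamine Noxa BH3 peptide and terbium anti-His antibody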
A number is an active result; i = inactive; nt = no result shown; + = active, no number; [ ] = remark or other dose.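 The calls were made as follows, unless noted: active = inhibition above about 30% (limit read from the data); inactive = the rest.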

SMILES	NCF1 inh	eIF4E-4G inh	Bim-Mcl-1	Mcl1 Bid PPI	14-3-3 Bad PPI	Mcl1 Noxa PPI
COc1ccccc1CN(C(=O)CCl)C(C(=O)NC1CCCCC1)c1ccncc1 (centres undefined)	43	i	i	i	i	i
CCOc1cc(S(=O)(=O)Nc2ccc(CC)cc2)ccc1Cl	i	i	i	i	i	i
CN(Cc1ccccc1)c1nc(N)c([N+](=O)[O-])c(NCc2ccccc2)n1	i	i	i	i	i	i
CCn1c2ccccc2c2cc(N)ccc21	i	i	i	i	i	62.4
COc1ccc(-c2csc(Nc3ccccc3)n2)cc1	i	i	i	i	i	83
COC/C=C/C1=CC2=CC(=O)C(C)(OC(=O)c3cnc4ccccc4n3)C(=O)C2=CN1Cc1ccc(OC)cc1 (centres undefined)	i	i	nt	i	i	57
Cn1c(=S)c2[nH]c(SCCN3CCCC3)nc2n(C)c1=O	44	i	nt	i	i	i
O=C(NCCc1ccc2c(c1)OCO2)C1CCN(S(=O)(=O)c2ccc(Cl)cc2)CC1	i	i	i	i	i	i
Cc1sc2nc3c4ccccc4c(NCc4ccco4)nn3c(=O)c2c1C	i	i	i	i	i	67
CCCC(c1nnnn1Cc1ccc(F)cc1)N1CCN(C2CCCCC2)CC1 (centres undefined)	i	i	i	i	75	i
O=C(Nc1cccc(-c2cn3ccccc3n2)c1)c1cc2ccccc2oc1=O	43.5	i	i	59.7	i	59.2
C#CCOCCOCCOCCNc1nc(N2CCN(C(=O)[C@H](CCCCN)n3cc(C(N)[C@H](C)CC)nn3)CC2)nc(N2CCN(C(=O)[C@H](CCC(=O)O)n3cc(C(N)[C@H](C)CC)nn3)CC2)n1 (some centres undefined)	i	i	i	75	i	i
CN(C)c1ccc2c3c(ccc(N(C)C)c13)COC2	i	i	i	i	i	i
Cc1ccc2c(c1)N(CC(=O)OCC(=O)NCc1ccccc1)C(=O)CO2	i	i	i	i	i	i
CN(C)N1C(N)=C(C#N)C(c2cccnc2)C2=C1CC(C)(C)CC2=O (centres undefined)	i	i	i	62	i	i
O=C(O)COc1ccccc1/C=N/Nc1ccc(S(=O)(=O)Nc2ccc(Cl)cc2)cc1[N+](=O)[O-]	i	i	i	i	i	72.9
O=C(NCc1ccccn1)c1ccc([N+](=O)[O-])cc1	i	i	i	i	i	i
C#CCOCCOCCOCCNc1nc(N2CCN(C(=O)[C@H](CCC(=O)O)n3cc(C(N)Cc4ccc(O)cc4)nn3)CC2)nc(N2CCN(C(=O)[C@H](CCC(=O)O)n3cc(C(N)CC(C)C)nn3)CC2)n1 (some centres undefined)	i	i	i	60	i	i
O=C(CSc1nc2c(cnn2-c2ccc(F)cc2)c(=O)[nH]1)N1CCCc2ccccc21	i	i	i	94.0	i	i
CSc1ccccc1C(=O)C1CCCN(C(=O)CCc2cccnc2)C1 (centres undefined)	i	i	i	i	i	i
CCOc1ccc(Oc2nc(NCC(C)C)nc(N(C)C)n2)nn1	i	i	i	i	i	i
Cc1ccc(C(=O)Oc2ccc(-c3nccc(-c4ccccn4)n3)cc2)cc1	i	i	i	55	i	i
O=C(Cc1ccc([N+](=O)[O-])cc1)NCc1ccccn1	i	i	i	i	i	69
O=C(Cn1nc(-c2cccc([N+](=O)[O-])c2)c2ccccc2c1=O)NCC1CCCO1 (centres undefined)	i	i	i	i	i	i
COc1cc(-c2nc3ccccn3c2/N=C/c2ccccc2)ccc1O	i	i	i	i	i	i
SMILES	NCF1 inh	eIF4E-4G inh	Bim-Mcl-1	Mcl1 Bid PPI	14-3-3 Bad PPI	Mcl1 Noxa PPI
CNc1nnc(-c2cc3cc(Cl)ccc3oc2=O)s1	i	i	i	i	i	64
O=C(Nc1nc2ccc([N+](=O)[O-])cc2s1)c1ccco1	i	i	i	i	i	55.8
CN(C(=O)CSc1nnc(-c2ccc(F)cc2)c2ccccc12)C1CCS(=O)(=O)C1 (centres undefined)	i	i	i	i	i	i
Cc1ccccc1OCc1nnc(SCC(=O)NCc2ccco2)n1C	+	i	i	i	i	i
CC(=O)c1ccc(N2CCN(C(=O)c3ccc(Cn4c(=S)[nH]c5ccc(N6CCOCC6)cc5c4=O)cc3)CC2)cc1	i	i	i	i	i	i
Cc1cccc(CNC(=O)CCc2nnc(C3CCCCC3)o2)c1	i	i	i	i	i	i
CC(C)(C)OC(=O)N1CCC[C@H]1C(=O)N/N=C/c1ccc2ncccc2c1	i	i	nt	i	i	i
COCCOC(=O)c1c(N)n(CCCN2CCOCC2)c2nc3ccccc3nc12	i	92	nt	i	i	i
O=C(Cn1nc(C(F)(F)F)c2c1CCCC2)NCc1ccco1	i	i	i	97.6	i	i
CCn1c(=N)c(S(=O)(=O)c2ccccc2)cc2c(=O)n3ccccc3nc21	i	i	i	i	78.8	i
CC(=O)Nc1ccc2ccccc2c1	i	i	i	i	92[fluorescence artefact?]	i
O=C(N/C=C\n1cnc2cc(C(F)(F)F)ccc21)c1ccc([N+](=O)[O-])cc1	i	i	nt	i	i	i
Nc1cc2nsnc2cc1Br	i	i	i	i	i	61
COC(=O)c1cc(N2C(=O)C3C(C2=O)C2(C)C=CC3(C)O2)ccc1Cl (centres undefined)	i	i	i	i	i	68.8
O=C(O)c1ccc(-n2c(-c3cc(-c4ccco4)[nH]n3)n[nH]c2=S)cc1	i	i	i	i	i	i
Cc1ccc(-c2cc(C(=O)O)c3ccccc3n2)c(C)c1	i	i	nt	i	i	i
Cc1ccc(-n2c(O)c(C=NC3CCS(=O)(=O)C3)c3ccccc3c2=O)cc1 (centres undefined)	51	i	i	i	i	i
COc1ccc(-c2csc(Nc3ccc(S(N)(=O)=O)cc3)n2)cc1	i	i	i	i	70[fluorescence artefact?]	53
NC1CCCCC1N=Cc1c(O)n(CCc2ccc(F)cc2)c(=O)[nH]c1=O (centres undefined)	nt	nt	i	nt	nt	nt
CCOC(=O)C1(CCOc2ccccc2)CCN(Cc2ccc3nonc3c2)CC1	i	i	i	i	i	i
CC(C)(C)c1[nH]nc2c1C(c1cccnc1)C(C#N)=C(N)O2 (centres undefined)	i	i	i	i	i	i
Cc1ccc(Cl)cc1NC(=O)Nc1cccs1	i	i	i	i	i	i
N#C/C(=C(/O)c1ccc(-c2cccc([N+](=O)[O-])c2)o1)c1nc2ccccc2s1	i	i	i	i	92.4	88.3
O=C(O)CCSc1nnc(SCC(=O)NCC(F)(F)F)s1	i	56	i	i	i	i
COC(=O)N/N=C\c1cccc(OC(=O)c2cccs2)c1	i	i	i	i	i	i
Clc1cc(Br)ccc1OCCCn1ccnc1	i	i	i	i	i	i
COC(=O)c1ccccc1NC1=C/C(=N\S(=O)(=O)c2cccs2)c2ccccc2C1=O	183	nt	i	i	nt	i
